Reference: the supplement of paper PMC6555819

Assays:
Experiment in all cases: PBM binding z-score (relative to random genomic background probes); higher = stronger binding; sequences stand for … in GC…GCGATTGACAGCGTAGAATGAAGG
[1] = test system: FXR:RXRa (NR concentration 270 nM, RXRa partner concentration 90 nM)
In short: (§1)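 Regression normalization was applied to scanned fluorescence from custom Agilent 4×180K protein-binding microarrays. Before scanning, arrays were incubated 1 h with ligand-free nuclear receptor dimers, and binding was detected with antibodies against each partner (one per run). Binding z-scores use the random background probes as reference.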

[2] = test system: LXRa:RXRa (NR concentration 270 nM, RXRa partner concentration 90 nM)
In short: as §1

[3] = test system: LXRa homodimer (NR concentration 270 nM)
In short: as §1

[4] = test system: LXRb:RXRa (NR concentration 270 nM, RXRa partner concentration 90 nM)
In short: as §1

[5] = test system: LXRb homodimer (NR concentration 270 nM)
In short: as §1

[6] = test system: PPARa:RXRa (NR concentration 270 nM, RXRa partner concentration 90 nM)
In short: as §1

[7] = test system: PPARg:RXRa (NR concentration 180 nM, RXRa partner concentration 90 nM)
In short: as §1

[8] = test system: PPARg:RXRa 270nM:90nM, anti-RXR (NR concentration 270 nM, RXRa partner concentration 90 nM)
In short: as §1

[9] = test system: PPARg:RXRa 30nM:10nM, anti-RXR (NR concentration 30 nM, RXRa partner concentration 10 nM)
In short: as §1

[10] = test system: PPARg:RXRa 90nM:30nM, anti-RXR (NR concentration 90 nM, RXRa partner concentration 30 nM)
In short: as §1

[11] = test system: PPARg:RXRa DBDmut IVT, anti-RXR (DBD mutation: RXRa K156A/R161A, NR concentration 270 nM, RXRa partner concentration 90 nM)
In short: as §1

[12] = test system: PPARg:RXRa IVT, anti-PPARg (NR concentration 270 nM, RXRa partner concentration 90 nM)
In short: as §1

[13] = test system: PPARg DBDmut:RXRa IVT, anti-PPARg (DBD mutation: PPARg1 K132A/R137A, NR concentration 270 nM, RXRa partner concentration 90 nM)
In short: as §1

[14] = test system: PPARg DBDmut IVT, anti-PPARg (DBD mutation: PPARg1 K132A/R137A, NR concentration 270 nM)
In short: as §1

[15] = test system: PPARg homodimer (NR concentration 180 nM)
In short: as §1

[16] = test system: PXR:RXRa (NR concentration 270 nM, RXRa partner concentration 90 nM)
In short: as §1

[17] = test system: PXR homodimer (NR concentration 270 nM)
In short: as §1

[18] = test system: RARa:RXR (NR concentration 270 nM, RXRa partner concentration 90 nM)
In short: as §1

[19] = test system: RARa homodimer (NR concentration 270 nM)
In short: as §1

[20] = test system: RARb:RXRa (NR concentration 270 nM, RXRa partner concentration 90 nM)
In short: as §1

| Sequence | PBM binding z-score [1] | PBM binding z-score [2] | PBM binding z-score [3] | PBM binding z-score [4] | PBM binding z-score [5] | PBM binding z-score [6] | PBM binding z-score [7] | PBM binding z-score [8] | PBM binding z-score [9] | PBM binding z-score [10] | PBM binding z-score [11] | PBM binding z-score [12] | PBM binding z-score [13] | PBM binding z-score [14] | PBM binding z-score [15] | PBM binding z-score [16] | PBM binding z-score [17] | PBM binding z-score [18] | PBM binding z-score [19] | PBM binding z-score [20] |
| --- | --- | --- | --- | --- | --- | --- | --- | --- | --- | --- | --- | --- | --- | --- | --- | --- | --- | --- | --- | --- |
| CGTCCAAGGTCAAGGTCGGTGAAAGAGACTCGAA | 7.27 | 5.92 | 0.458 | 4.22 | 0.00899 | 5.85 | 5.34 | 5.83 | 2.16 | 4.39 | 3.16 | 4.02 | -0.058 | -0.563 | 2.86 | 4.31 | 0.887 | 5.05 | 0.962 | 5.34 |
| ATCGACAGGTCGACGAGGTGAGTATACACCGTTT | 0.539 | 0.314 | -0.541 | 0.288 | -0.436 | 1.42 | 1.11 | 0.392 | 0.0912 | -0.0285 | -0.262 | 0.929 | 0.221 | 0.384 | 0.58 | 0.461 | -0.437 | 1.54 | 0.5 | 1.53 |
| ATAAGTAGGTTACATCCGGGTCATTCAGGCTATG | 2.43 | 4.37 | 1.57 | 2.84 | 1.24 | 4.53 | 6.68 | 5.15 | 3.19 | 4.37 | 7.68 | 7.66 | 4.25 | 3.55 | 2.34 | 3.51 | 2.42 | 3.58 | 1.79 | 2.26 |
| CGAACTAGGTCATCCAGGACAGTGCATACATTGA | 4.36 | 2.32 | 0.87 | 2.15 | 0.0357 | 4.85 | 7.67 | 6.47 | 3.97 | 5.85 | 8.26 | 8.19 | 1.89 | 1.6 | 1.98 | 2.11 | 1.49 | 2.35 | 0.873 | 3.91 |
| TCATATAGGTAATACATGTGAAAGTCGGCATCTA | 0.838 | 1.1 | 0.394 | 0.937 | 0.272 | 1.43 | 1.42 | 2.35 | 3.69 | 3.13 | 3.84 | 2.56 | 1.65 | 1.42 | 0.451 | 0.682 | 0.0389 | 1.03 | 0.882 | 0.439 |
| TAGCCTAGGTCAGATCGGGCCAGTGTACGCTATA | 1.85 | 0.96 | -0.454 | 0.525 | -0.897 | 1.49 | 0.36 | 0.761 | -0.533 | -0.134 | 0.622 | 1.31 | -1.37 | -0.791 | -0.0708 | 1.18 | -1.04 | 1.19 | -1.04 | 3.04 |
| ATCTCTAGGTAAGACTCATTTCAGTGAAGAACGC | 0.503 | 0.373 | 0.526 | 0.488 | 0.888 | -0.0236 | 0.0953 | 0.265 | 0.363 | 0.295 | 2.23 | 1.3 | 0.559 | 1.36 | 1.13 | -0.0936 | 0.605 | 0.211 | 1.77 | 0.27 |
| ATCTCTAGGTAACAAGTTCTGTGAAAGAGAGGAC | 0.351 | 0.0214 | 0.142 | 0.0812 | 0.681 | 0.641 | 1.01 | 1.5 | 0.751 | 1.08 | 3.07 | 2.91 | 1.35 | 1.11 | 0.9 | 0.15 | 0.424 | 0.67 | 0.681 | 0.332 |
| CCTATTAGTTGACCATAAGGACAACCGAAGCTCG | 1.29 | 0.43 | 0.89 | 0.473 | 1.33 | 0.262 | 0.871 | 0.107 | 0.251 | 0.449 | 0.245 | 0.48 | 1.08 | 1.03 | 2.6 | 0.623 | 1.23 | 1.27 | 2.5 | 1.22 |
| TCTTGTAGACCAAAGGTTAAGAAAGCCGAAGCCT | 1.29 | 1.9 | -0.151 | 1.82 | -0.338 | 4.78 | 8.36 | 8.52 | 8.06 | 9.8 | 2.06 | 3.9 | 0.87 | 0.749 | 0.811 | 1.58 | -0.8 | 2.39 | -0.178 | 2.03 |
| AGATCGAGGGCAATGAGTTGATAGCACGGGTGGC | 0.45 | 0.121 | -0.246 | -0.143 | -0.369 | 1.14 | 1.16 | 0.568 | 0.0147 | 0.283 | 2.97 | 2.42 | 0.184 | -0.0429 | 0.453 | 1.53 | 3.29 | 0.437 | 0.369 | 2.12 |
| ACAGACAGGTGTGTGAAGGTAACTCAGCTGGACG | 0.0191 | -0.00303 | -0.46 | -0.618 | -0.921 | -0.347 | 0.522 | -0.0357 | -0.212 | -0.375 | -0.215 | -0.0763 | -0.159 | -0.168 | -0.299 | -0.399 | -0.457 | -0.395 | -0.0972 | -0.265 |
| CGAACTAGGTCAAGGATAGTGAATCTCCGCACGC | 3.06 | 1.9 | 0.0332 | 1.36 | -0.0688 | 4.56 | 7.74 | 6.47 | 4.24 | 6.39 | 8.31 | 8.31 | 3.8 | 1.33 | 2.41 | 0.863 | -0.425 | 1.96 | 0.921 | 3.73 |
| TAGCCTAGGTCATGCGGGCCATTATAGTGTCGGC | 4.23 | 3.27 | 0.473 | 1.96 | -0.482 | 3.6 | 2.62 | 2.47 | 0.148 | 1.56 | 2.07 | 2.84 | 0.0501 | -0.158 | 0.864 | 1.97 | 0.0749 | 2.7 | -0.379 | 3.69 |
